This passage reports growth results from PubChem BioAssay (NCI).

About 83,000 compounds went through this panel and 20% of them were active in at least one assay; those are over-represented in the sample as a whole.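 Growth was measured after 48 h exposure to one concentration of compound in 96-well plates. Values under 10 count as active.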 A number with no mark means an inactive call. Calls of active or inactive are those of the source.

Test systems include T-47D breast; BT-549 breast; MDA-MB-435 melanoma; SW-620 colon; MCF7 breast; HCT-116 colon; HCC-2998 colon; KM12 colon.
What all share (assay): NCI-60 one-dose screen, 48 h (100 = growth as untreated, 0 = no growth, -100 = all killed)
Holding throughout (details): 10 µM unless noted

Take `S=C(c1ccc2c(c1)OCO2)N1CCN(c2ccccc2Cl)CC1`: the growth with T-47D breast is 94%; in the experiment on BT-549 breast, 81.6%; with MDA-MB-435 melanoma, 99.9%; in the experiment with SW-620 colon it was 102%; in the experiment on MCF7 breast, 103%; with HCT-116 colon, 92.3%. Also, the growth in the experiment with HCC-2998 colon is 113%; with KM12 colon it was 103%.

With `CC(=O)O[C@]1(C(C)=O)CCC2C3C[C@H](C)C4=CC(=O)CC[C@]4(C)C3CC[C@@]21C` (some centres not stated), the growth is 95.3% in the experiment on T-47D breast; 63.6% with BT-549 breast; 104% in the experiment on MDA-MB-435 melanoma; 112% in the experiment on SW-620 colon; 90.1% with MCF7 breast; 83.6% in the experiment on HCT-116 colon. In addition, the growth in the experiment with HCC-2998 colon was 106%; with KM12 colon it was 103%.

For `CCN1C(=O)N(CC)C2Nn3c(s/c(=C\c4cccc([N+](=O)[O-])c4)c3=O)=NC21` (configuration not stated), the growth was 59.5% in the experiment with T-47D breast; 58.5% in the experiment on BT-549 breast; -36.8% (active) in the experiment on MDA-MB-435 melanoma; 36.4% in the experiment on SW-620 colon; 35% in the experiment with MCF7 breast; 23.6% in the experiment with HCT-116 colon. The results for the growth in the experiment with HCC-2998 colon and with KM12 colon were 87.7% and 26.7%, respectively.

Take `N#C/C(=C\c1ccc2c(c1)OCO2)n1nnc2cc(F)c(F)cc21`: the growth with T-47D breast is 20.6%; with BT-549 breast, 60%; in the experiment on MDA-MB-435 melanoma it was 3.37% (active); in the experiment on SW-620 colon, 44.3%; in the experiment with MCF7 breast, 44.4%; with HCT-116 colon it was 47%. Further, the growth is 105% with HCC-2998 colon and 47.4% in the experiment on KM12 colon.

Regarding `Cc1c(C(=O)OC(=NC2CCCCC2)NC2CCCCC2)sc2c1c(=O)nc1c(C#N)n[nH]n12`, the growth in the experiment on T-47D breast was 109%; in the experiment on BT-549 breast, 121%; in the experiment with MDA-MB-435 melanoma, 117%; with SW-620 colon, 107%; in the experiment on MCF7 breast, 103%; with HCT-116 colon, 104%. In addition, the growth in the experiment on HCC-2998 colon is 100%; in the experiment with KM12 colon it was 110%.

As to `COc1cc(/C=C/C(=O)c2cccc(-n3cc(-c4ccccc4)[nH]c3=O)c2)ccc1O`, the growth with T-47D breast is 62.9%; with BT-549 breast it was 43.9%; in the experiment with MDA-MB-435 melanoma it was 58.5%; in the experiment on SW-620 colon, 4.95% (active); with MCF7 breast, 16.5%; in the experiment with HCT-116 colon it was 13.5%. In addition, the growth with HCC-2998 colon was 78.9%; with KM12 colon it was 15%.

Regarding `O=C(NCCNc1cc(-c2cn(-c3ccccc3)nc2-c2cccc(O)c2)ccn1)Nc1ccccc1`, the growth with T-47D breast is 45.9%; with BT-549 breast, 52.9%; in the experiment with MDA-MB-435 melanoma, 93%; in the experiment on SW-620 colon it was 84.5%; in the experiment with MCF7 breast, 78.4%; in the experiment with HCT-116 colon it was 53.2%. Moreover, the growth is 92.5% in the experiment with HCC-2998 colon and 89.2% in the experiment on KM12 colon.

In the case of `COc1cc(/C=N/n2c(CN3CCOCC3)nc3ccccc3c2=O)cc(OC)c1OC`, the growth is 94.4% in the experiment with T-47D breast; 103% in the experiment on BT-549 breast; 102% with MDA-MB-435 melanoma; 106% in the experiment on SW-620 colon; 99.4% in the experiment with MCF7 breast; 94.5% with HCT-116 colon. Besides, the growth in the experiment on HCC-2998 colon was 104%; in the experiment on KM12 colon, 101%.

Regarding `COc1ccccc1CNCCCN1C(=O)c2ccc3c4c(ccc(c24)C1=O)C(=O)N(CCCNCCCCN)C3=O`, the growth in the experiment on T-47D breast is -14.7% (active); in the experiment on BT-549 breast, -75.6% (active); in the experiment on MDA-MB-435 melanoma it was 1.2% (active); in the experiment with SW-620 colon, -0.0566% (active); in the experiment with MCF7 breast it was -45.7% (active); in the experiment on HCT-116 colon, -8.71% (active). The growth in the experiment on HCC-2998 colon was -71.8% (active); in the experiment with KM12 colon, -15.8% (active).

Consider `CCCCCCN(CCCCCC)c1ccc(/C=C2/SC(=O)N(c3nc(N4CCCC4)nc(N4CCCC4)n3)C2=O)c(C)c1`, for which the growth in the experiment with T-47D breast is 63.6%; in the experiment with BT-549 breast, 88.1%; with MDA-MB-435 melanoma, 75.5%; in the experiment on SW-620 colon, 73.2%; with MCF7 breast it was 54.8%; with HCT-116 colon, 45.5%. Besides, the values for the growth in the experiment with HCC-2998 colon and in the experiment with KM12 colon were 41.7% and 52.9%, respectively.

As for `COc1ccc(-c2csc(C3=C(O)CN(CCCN4CCCC4=O)C3=N)n2)cc1OC`, the growth is 86.5% in the experiment with T-47D breast; 100% with BT-549 breast; 116% with MDA-MB-435 melanoma; 103% in the experiment with SW-620 colon; 109% in the experiment with MCF7 breast; 88.7% with HCT-116 colon. For the same molecule, the growth with HCC-2998 colon was 98.3%; in the experiment with KM12 colon it was 104%.

`COC(=O)c1ccc(CSc2nnc(-c3c(C)nc4ccc(C)cn34)o2)cc1`: the growth with T-47D breast is 89.4%; with BT-549 breast, 100%; in the experiment on MDA-MB-435 melanoma, 102%; in the experiment on SW-620 colon, 108%; in the experiment on MCF7 breast, 85.9%; in the experiment on HCT-116 colon it was 99.3%. In addition, the growth in the experiment on HCC-2998 colon is 87%; with KM12 colon it was 110%.

For `c1ccc2cc3nc4cc5ccccc5cc4nc3cc2c1`, the growth with T-47D breast is 94.3%; in the experiment with BT-549 breast, 105%; in the experiment with MDA-MB-435 melanoma, 119%; in the experiment with SW-620 colon it was 84.1%; with MCF7 breast, 81.9%; in the experiment with HCT-116 colon it was 72.3%. Besides, the growth with HCC-2998 colon was 96.4%; in the experiment with KM12 colon, 85.4%.

`CCN(CC)CCCCCCNc1cc(OC)c(Cl)c2cccnc12`: the growth in the experiment on T-47D breast was 81.4%; in the experiment with BT-549 breast, 93.5%; with MDA-MB-435 melanoma, 14.7%; in the experiment on SW-620 colon, 81.2%; with MCF7 breast, 66.7%; in the experiment on HCT-116 colon, 70.8%. Also, the growth in the experiment on HCC-2998 colon was 82.1%; in the experiment with KM12 colon, 76.9%.
